Screens as filed in PubChem.
This is a sample that favours compounds with a hit; in the whole collection about 2.1% have one here.
A549 tox = Nrf2 qHTS screen for inhibitors: counterscreen for cytotoxicity; Potency, µM (titrated, usually from 46 µM), for the others: at the top dose activity change, negative = cytotoxicity, hits mostly inhibitors; 0.16% of 390,000 active; A549 ARE-Fluc cells, CellTiter-Fluor viability, 18-24 h; note: potency is the fitted concentration of half-maximal effect; % is set by controls: 0 for no effect and ±100 for the full control effect
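A549 ARE-Fluc cells in 5% FBS OPTI-MEM, 5000 cells/well, rested 2 h then exposed to compounds in concentration-response for 18-24 h at 37 °C. Viability by CellTiter-Fluor fluorescence (Ex 405/Em 525) after 30 min; luciferase luminescence (BugLite, 15 min, RT) read afterwards.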
Glioma ERSR ind = qHTS for Inducers of the Endoplasmic Reticulum Stress Response (ERSR) in Human Glioma: qHTS. U87-MG GRP78 promoter luciferase reporter, 16 h. Potency, µM, for inactives: top-dose activation, hits mostly activators. 0.02% of 420,000 active. AID 602332, 2012; note: potency is the fitted concentration of half-maximal effect; series mostly up to about 76 µM; % of control where 0% means no effect; nearly all actives have a fitted effect of over 35% in size
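Stably transfected U87-MG human glioma cells carrying a GRP78-based luminescent sensor were seeded at 1000 cells/well, pin-dosed with compounds and incubated 16 h. Luciferase reagent was then added, and end-point luminescence was read after 10 min at room temperature.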
TSG101-PTAP inh = qHTS Assay for Iinhibitors of HIV-1 Budding by Blocking the Interaction of PTAP/TSG101. AID 493005, 2010. Potency, µM (series often up to 115 µM), inactives show at the top dose activity change, negative = inhibition, most hits filed as inhibitors. 340,000 tested, under 10 active. Tumor susceptibility gene 101 protein (Homo sapiens), Q99816. Fluorescence polarization, FITC-PTAP peptide / Tsg101 binding; active = well fitted inhibition curve with a large enough effect in the main read-out, with a control signal flat, not every such curve was filed as active; inconclusive = small, poorly fitted or top-dose-only effect, or effect the other way, or a change in a side signal; inactive = no such curve, though single readings can be large or run the other way; note: potency is the fitted concentration of half-maximal effect; % of control where 0% means no effect
Target sequence (Q99816 whole entry, looked up): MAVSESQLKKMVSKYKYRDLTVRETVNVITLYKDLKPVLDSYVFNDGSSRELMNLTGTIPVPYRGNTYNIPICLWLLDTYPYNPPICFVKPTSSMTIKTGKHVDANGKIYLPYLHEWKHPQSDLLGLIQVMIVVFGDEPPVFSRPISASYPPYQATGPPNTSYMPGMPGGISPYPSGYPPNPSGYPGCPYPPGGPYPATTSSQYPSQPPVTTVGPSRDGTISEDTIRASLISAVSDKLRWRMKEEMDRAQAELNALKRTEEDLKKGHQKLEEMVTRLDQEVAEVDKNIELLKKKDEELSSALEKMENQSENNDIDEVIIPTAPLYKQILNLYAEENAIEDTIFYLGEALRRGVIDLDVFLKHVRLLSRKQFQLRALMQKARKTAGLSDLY
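Fluorescence anisotropy tracks displacement of a FITC-tagged PTAP peptide (50 nM) from the Tsg101 binding domain (10 uM), following a 20 min room-temperature incubation at pH 7.5.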
Nrf2 activator = qHTS of Nrf2 Activators | AREc32 ARE-luciferase reporter (MCF7-derived line), luminescence, 24 h | Potency, µM (highest dose often 46.1 µM), inactives show at the top dose activation, usual class: activators | 0.31% of 410,000 active | AID 624171, 2012; note: potency is the fitted concentration of half-maximal effect; % of control where 0% means no effect; nearly all actives have a fitted effect of over 65% in size
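Luciferase luminescence (Steady-Glo, 30 min at room temperature) served as the read-out of ARE activation in AREc32 cells treated with compounds for 24 hr at 37 deg C.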
miR-21 act = qHTS Assay for Modulators of miRNAs and/orActivators of miR-21 | HeLa miR-21 FLuc reporter, luciferase, 48 h | Potency, µM (series often up to 38.3 µM), inactives show at the highest dose activity change, positive = activation, hits mostly activators | 340,000 tested, under 10 active | AID 2288, 2010;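 note: % of control where 0% means no effect; miR-21 action dims this reporter so a rising signal means less miR-21 action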
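HeLa cells stably expressing CMV-driven firefly luciferase with a downstream miR-21 binding sequence, endogenously expressing miR-21, were treated with titrations (up to about 40uM final) for 48 hours at 37 degree Celsius. Luciferase luminescence was read after lysis.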
Nrf2 block = Nrf2 qHTS screen for inhibitors; AID 504444, 2011; Potency, µM (titrated, usually from 46 µM), without a hit: top-dose activity change, negative = inhibition, actives largely listed as inhibitors; 2.1% of 360,000 active; A549 ARE-Fluc reporter, luciferase luminescence, 18-24 h; note: potency is the fitted concentration of half-maximal effect; % is set by controls: 0 for no effect and ±100 for the full control effect; nearly all actives have a fitted effect of over 60% in size
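Concentration-response testing used A549 ARE_Fluc cells at 5000 cells/well. Following an 18-24 h compound incubation, viability was read by fluorescence (Ex 405/Em 525) and luciferase output by luminescence.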
An asterisk follows results filed as active; ? = inconclusive; nt = no result shown; [ ] = remark or other dose. Unless noted, calls come from the whole dose curve; as a rule, active = well fitted curve in the direction sought with a large enough effect; inconclusive = small, poorly fitted or top-dose-only effect, or another doubt; inactive = no such curve, though single readings can be large; an effect the other way counts as inactive or inconclusive.

SMILES	A549 tox	Glioma ERSR ind	TSG101-PTAP inh	Nrf2 activator	miR-21 act	Nrf2 block
Fc1ccc(CN2CCN(c3ncnc4scc(-c5ccccc5)c34)CC2)cc1	-3%	-4%	-3%	0%	7%	23µM*
Cc1ccc(-c2csc3ncnc(N4CCN(Cc5ccccc5)CC4)c23)cc1	-9%	-1%	-2%	0%	-3%	23µM*
Cc1ccc(S(=O)(=O)Cc2ccc(C(=O)OCc3ccccc3)cc2)cc1	-7%	-2%	-5%	0%	-1%	15%
Cc1cccc(OCc2nnc(SCC(=O)N(c3ccccc3)C3CCS(=O)(=O)C3)o2)c1 (stereo not given)	-13%	-4%	-2%	2%	nt	21µM*
Cc1ccc(NC(=O)Cn2cc(C(F)(F)F)cc(Cl)c2=O)cc1S(=O)(=O)N1CCCCC1	-13%	-2%	-4%	0%	nt	23µM*
CCCCOc1cccc(C(=O)N(Cc2ccc(C)o2)c2ccccn2)c1	-23%	0%	nt	1%	22%	15µM*
C=CCn1c(SCC(=O)Nc2sccc2C(N)=O)nc2ccccc2c1=O	-25%	-6%	-8%	1%	18%	26µM*
N#Cc1ccc(-c2cccnc2)nc1SCc1ccc(Cl)c(Cl)c1	-15%	-6%	-9%	8%	-12%	23µM*
CCOc1ccc2nc(N3CCC(C(=O)N4CCN(c5ccccn5)CC4)CC3)sc2c1	-18%	?	-1%	3%	10%	16µM*
Cc1ccc(-c2nn(-c3ccccc3)cc2C2CC(c3ccccc3)=NN2C(=O)CCC(=O)O)cc1 (stereo not given)	-7%	-5%	-19%	0%	-5%	21µM*
O=C(COc1ccccc1C(=O)Nc1ccccc1)Nc1cccc([N+](=O)[O-])c1	nt	-4%	nt	nt	nt	nt
CCOC(=O)[C@H]1O[C@@H]1C(=O)N[C@@H](CC(C)C)C(=O)NCCC(C)C	21µM*	4%	0%	5%	-1%	10%
Cc1ccc(C2=CC(C)(c3ccc(C)cc3)Nc3nc(C(F)(F)F)nn32)cc1 (stereo not given)	-6%	0%	-2%	6%	3%	?
COc1ccc(CN(C)C(=O)CNC(=O)c2sc3ccccc3c2Cl)c(OC)c1OC	1%	-1%	-2%	0%	nt	?
Cc1cccc(NS(=O)(=O)c2ccc3c(c2)CCN3C(=O)C2CCC2)c1	-17%	-3%	nt	-1%	22%	15µM*
Clc1ccc(C2=NNC(=NCc3ccc4c(c3)OCO4)SC2)cc1	?	-1%	1%	7%	27%	23µM*
CN(C)c1ccc(/C=C/c2ccnc3ccc(Cl)cc23)cc1	nt	10%	nt	nt	nt	nt
Cc1nc(N2CCN(C)CC2)c2nnn(Cc3ccccc3)c2n1	-6%	nt	nt	nt	nt	21%
Cc1noc(C)c1-c1ccc2ncnc(NCc3ccc(Br)cc3)c2c1	4%	nt	nt	nt	nt	-63%
COc1ccc(C(=O)Nc2nc3cc4c(cc3s2)OCCO4)c(OC)c1	-4%	1%	-1%	4%	-44%	21µM*
Cc1ccccc1Cc1c(C)nc2c(C(=O)N3CCN(Cc4ccc5c(c4)OCO5)CC3)cnn2c1C	-10%	-1%	-1%	0%	nt	?
CC1(C)CC(=O)C2=C(C1)Oc1nc3ccccc3cc1C2C(C#N)C#N (stereo not given)	?	-14%	-4%	7.1µM*	0%	?
CC(C)(C)n1ncc2c(=O)n(Cc3c(F)ccc(Cl)c3Cl)cnc21	nt	-2%	nt	nt	nt	nt
CC1=C(C(N)=O)C(c2cccs2)n2nc(-c3cccc(C)c3)nc2N1 (stereo not given)	-10%	-4%	-1%	0%	-3%	-1%
Cc1cccc(NS(=O)(=O)c2ccc(NC(=O)N3CCCC3)cc2)c1	5%	0%	nt	0%	0%	nt
SMILES	A549 tox	Glioma ERSR ind	TSG101-PTAP inh	Nrf2 activator	miR-21 act	Nrf2 block
CCCCCNC(=O)c1cc2c(=O)n3ccccc3nc2n1C	-3%	1%	nt	4%	14%	18µM*
CCOC(=O)c1c(NC(=O)COc2ccc(OC)cc2)sc(C(=O)N(CC)CC)c1C	-22%	nt	nt	-1%	?	23µM*
NS(=O)(=O)c1nn2cc(-c3ccccc3)nc2s1	nt	-5%	nt	nt	nt	nt
CCCCCCCCCCCCCCCC[n+]1ccc(/C=C/c2c(C)[nH]c3ccccc23)cc1	nt	-8%	nt	nt	nt	nt
CNC(=O)[C@@H]1C[C@@H](NCc2cccc(Oc3ccccc3)c2)CN1C(C)C	nt	-2%	nt	nt	nt	nt
CC(C)CN(C(=O)COC(=O)C12CC3CC(CC(C3)C1)C2)c1c(N)n(Cc2ccccc2)c(=O)[nH]c1=O	?	-6%	3%	0%	nt	26µM*
Cc1cccc(OCc2nnc(SCC(=O)c3ccccc3)o2)c1	1%	0%	-1%	3%	-8%	13%
O=C(C1=C[C@@H](c2ccc(Br)cc2)C[C@@H](OCc2ccc(CO)cc2)O1)N1CCN(Cc2ccccc2)CC1	?	-1%	-2%	-3%	?	21µM*
Cc1cccc2cc(CN(CC3CCCO3)C(=O)c3ccccc3F)c(N(C)C)nc12 (stereo not given)	nt	-5%	nt	nt	nt	nt
O=S(Cc1cc(Oc2ccccc2)nc(-c2ccccc2)n1)c1ccccc1 (stereo not given)	-11%	-10%	-5%	0%	-6%	10µM*
Cc1ccc(CSc2nnc(SCC(=O)N/N=C/C=C/c3ccccc3[N+](=O)[O-])s2)cc1	12%	-5%	-6%	0%	7%	?
COC(=O)c1sc(-c2ccccc2)cc1NC(C)=O	5%	0%	-2%	11%	-20%	-4%
CC1=C(C(N)=O)C(c2cccs2)n2nc(-c3cccc(Cl)c3)nc2N1 (stereo not given)	0%	-7%	-5%	18%	-3%	13µM*
Cc1ccc(NC(=O)c2ccccc2NS(=O)(=O)c2ccc(F)cc2)cc1S(=O)(=O)N1CCCCC1	?	-5%	-1%	2%	?	23µM*
O=C(Nc1ccc(Cc2ccncc2)cc1)c1ccc(S(=O)(=O)N2CCCC2)cc1	-20%	-5%	0%	2%	26%	16µM*
CC1(c2ccc(OCC#N)cc2)C=C(c2ccc(OCC#N)cc2)n2nc(C(F)(F)F)nc2N1 (stereo not given)	?	-5%	-7%	11%	?	23µM*
CC1Cc2cc(/C=C3/SC(=S)NC3=O)ccc2O1 (stereo not given)	13µM*	6%	0%	3%	-21%	?
